# Assay results: the supplement of paper PMC10849652
# About 7,900 targets were measured; listed, in parts, are those with a hit and a random draw of the rest. About 0.6% of all pairs of compound and target were hits. A number with no mark means an inactive call.
# Legend:
# Assay in all cases: log2 fold change, soluble protein after heating vs DMSO (PISA); higher = thermal stabilisation; K562 cells, 10 uM, 30 min; active = over 0.2 and 3.5 SD of the protein, either way, in both replicates (recomputed)
# [1] = compound: CN1CCN(CCOc2cc(OC3CCOCC3)c3c(Nc4c(Cl)ccc5c4OCO5)ncnc3c2)CC1 [saracatinib]
# Summary of the method: (§1)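 Soluble protein was quantified by TMTpro 16plex LC-MS/MS after channel sums were equalised. It was obtained as the supernatant after 21,000xg for 90 min from pooled aliquots of K562 cells (2×10^6 cells/mL, 10 μM compound, 30 min) heated for 3 min across 48°C-58°C and extracted in PBS with 0.5% NP-40 at 4°C. Thermal stability values are relative to control samples and come from duplicates. They are given as log2 fold changes.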
# [2] = compound: CN1CCN(c2nc(C3=C(c4c[nH]c5ccccc45)C(=O)NC3=O)c3ccccc3n2)CC1 [sotrastaurin]
# Summary of the method: as §1
# [3] = compound: CN1CC[C@H](c2c(O)cc(O)c3c(=O)cc(-c4ccccc4Cl)oc23)[C@H](O)C1 [alvocidib]
# Summary of the method: as §1
# [4] = compound: CN1CCc2c(c3ccccc3n2Cc2ccc(C(=O)NO)cc2)C1 [Tubastatin A]
# Summary of the method: as §1
# [5] = compound: CNC(=O)C1=CC=CC=C1NC2=NC(=NC=C2Cl)NC3=C(C=C(C=C3)N4CCOCC4)OC
# Summary of the method: as §1
# [6] = compound: CNC(=O)c1ccc(Nc2ncc(C(F)(F)F)c(NCc3nccnc3N(C)S(C)(=O)=O)n2)cc1 [defactinib]
# Summary of the method: as §1
# [7] = compound: CNCc1ccc(-c2[nH]c3cc(F)cc4c3c2CCNC4=O)cc1 [rucaparib]
# Summary of the method: as §1
# [8] = compound: CNc1nc(-c2ccc3c(N)n[nH]c3c2)cc(N2C[C@@H](C(=O)NC3CCCCC3)CC[C@H]2C)n1
# Summary of the method: as §1
# [9] = compound: COC(=O)N[C@@H](C)CNc1nccc(-c2cn(C(C)C)nc2-c2cc(Cl)cc(NS(C)(=O)=O)c2F)n1 [encorafenib]
# Summary of the method: as §1
# [10] = compound: COC(=O)[C@H](CCSC)NC(=O)C1=C(C=C(C=C1)NC[C@H](CS)N)C2=CC=CC=C2
# Summary of the method: as §1
# [11] = compound: COC1=CC=C(C=C1)CN2C=CC3=C2C=C(C=C3)C(=O)NO
# Summary of the method: as §1
# [12] = compound: CON(C)C(=O)N1N=C(c2cc(F)ccc2F)S[C@@]1(CCCN)c1ccccc1 [filanesib]
# Summary of the method: as §1
# [13] = compound: CO[C@H]1C[C@@H]2CC[C@@H](C)[C@@](O)(O2)C(=O)C(=O)N2CCCC[C@H]2C(=O)O[C@H]([C@H](C)C[C@@H]2CC[C@H](n3cnnn3)[C@H](OC)C2)CC(=O)[C@H](C)/C=C(\C)[C@@H](O)[C@@H](OC)C(=O)[C@H](C)C[C@H](C)/C=C/C=C/C=C/1C [zotarolimus]
# Summary of the method: as §1
# [14] = compound: COc1cc(C(=O)O)ccc1NC(=O)[C@@H]1N[C@@H](CC(C)(C)C)[C@](C#N)(c2ccc(Cl)cc2F)[C@H]1c1cccc(Cl)c1F [idasanutlin]
# Summary of the method: as §1
# [15] = compound: COc1cc(Nc2ncc3c(n2)-c2ccc(Cl)cc2C(c2c(F)cccc2OC)=NC3)ccc1C(=O)O [alisertib]
# Summary of the method: as §1
# [16] = compound: COc1cc2nc(-c3cc(F)ccc3O)nc(N[C@@H]3CNC[C@H]3C(C)(C)O)c2cc1OC
# Summary of the method: as §1
# [17] = compound: COc1cc2ncnc(Nc3ccc(F)c(Cl)c3)c2cc1OCCCN1CCOCC1 [gefitinib]
# Summary of the method: as §1
# [18] = compound: COc1cccc2cc(-c3nc([C@H]4CC[C@H](C(=O)O)CC4)n4ncnc(N)c34)[nH]c12
# Summary of the method: as §1
# [19] = compound: CS(=O)(=O)CCNCc1ccc(-c2ccc3ncnc(Nc4ccc(OCc5cccc(F)c5)c(Cl)c4)c3c2)o1 [lapatinib]
# Summary of the method: as §1
# [20] = compound: CS(=O)(=O)N1CCN(Cc2cc3nc(-c4cccc5[nH]ncc45)nc(N4CCOCC4)c3s2)CC1 [pictilisib]
# Summary of the method: as §1
# Sequence of UniProt Q96HJ9 (Q96HJ9 whole entry, looked up): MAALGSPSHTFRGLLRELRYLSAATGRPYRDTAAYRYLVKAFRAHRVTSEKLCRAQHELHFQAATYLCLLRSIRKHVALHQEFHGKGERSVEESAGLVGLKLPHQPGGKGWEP
# Sequence of UniProt P51570 (P51570 whole entry, looked up): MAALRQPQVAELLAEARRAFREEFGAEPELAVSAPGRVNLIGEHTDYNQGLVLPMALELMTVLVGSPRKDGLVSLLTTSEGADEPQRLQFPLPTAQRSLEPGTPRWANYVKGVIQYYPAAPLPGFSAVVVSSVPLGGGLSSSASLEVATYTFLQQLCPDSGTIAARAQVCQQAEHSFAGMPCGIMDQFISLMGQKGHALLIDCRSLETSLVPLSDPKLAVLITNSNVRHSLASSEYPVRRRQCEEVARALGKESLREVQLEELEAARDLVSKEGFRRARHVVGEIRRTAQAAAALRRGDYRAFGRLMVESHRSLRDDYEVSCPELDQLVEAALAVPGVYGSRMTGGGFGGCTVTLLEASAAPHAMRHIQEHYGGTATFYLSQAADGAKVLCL
# Sequence of UniProt Q9UJ14 (Q9UJ14 whole entry, looked up): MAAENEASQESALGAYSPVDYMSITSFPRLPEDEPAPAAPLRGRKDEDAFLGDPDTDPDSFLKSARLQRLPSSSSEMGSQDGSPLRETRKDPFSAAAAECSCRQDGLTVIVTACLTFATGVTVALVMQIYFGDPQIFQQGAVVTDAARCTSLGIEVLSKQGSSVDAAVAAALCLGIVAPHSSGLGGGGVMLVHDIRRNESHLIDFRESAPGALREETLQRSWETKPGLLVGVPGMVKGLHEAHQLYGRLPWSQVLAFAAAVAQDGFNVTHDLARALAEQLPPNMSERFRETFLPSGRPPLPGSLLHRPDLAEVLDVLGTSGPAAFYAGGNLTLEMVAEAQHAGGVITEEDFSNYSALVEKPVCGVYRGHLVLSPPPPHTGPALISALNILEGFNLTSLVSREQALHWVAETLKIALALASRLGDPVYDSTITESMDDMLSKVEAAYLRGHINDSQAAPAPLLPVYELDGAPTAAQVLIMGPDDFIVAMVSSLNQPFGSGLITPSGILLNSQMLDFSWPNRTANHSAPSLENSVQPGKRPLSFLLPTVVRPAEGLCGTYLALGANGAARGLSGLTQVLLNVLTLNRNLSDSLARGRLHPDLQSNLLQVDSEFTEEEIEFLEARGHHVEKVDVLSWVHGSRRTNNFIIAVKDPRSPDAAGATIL
# Sequence of UniProt P49840 (P49840 whole entry, looked up): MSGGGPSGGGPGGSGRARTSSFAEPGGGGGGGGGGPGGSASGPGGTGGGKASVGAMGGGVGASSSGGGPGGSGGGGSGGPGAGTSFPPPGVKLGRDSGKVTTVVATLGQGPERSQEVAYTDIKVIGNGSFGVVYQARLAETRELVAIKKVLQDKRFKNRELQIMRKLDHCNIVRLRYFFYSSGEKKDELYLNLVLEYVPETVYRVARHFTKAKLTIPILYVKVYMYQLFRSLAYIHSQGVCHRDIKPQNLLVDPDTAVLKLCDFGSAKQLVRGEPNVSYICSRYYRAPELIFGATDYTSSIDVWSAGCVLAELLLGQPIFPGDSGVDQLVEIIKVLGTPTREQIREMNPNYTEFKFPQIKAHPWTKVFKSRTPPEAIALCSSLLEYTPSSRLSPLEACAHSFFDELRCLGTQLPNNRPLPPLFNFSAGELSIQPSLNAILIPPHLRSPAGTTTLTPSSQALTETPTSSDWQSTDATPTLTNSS
# Sequence of UniProt O00458 (O00458 whole entry, looked up): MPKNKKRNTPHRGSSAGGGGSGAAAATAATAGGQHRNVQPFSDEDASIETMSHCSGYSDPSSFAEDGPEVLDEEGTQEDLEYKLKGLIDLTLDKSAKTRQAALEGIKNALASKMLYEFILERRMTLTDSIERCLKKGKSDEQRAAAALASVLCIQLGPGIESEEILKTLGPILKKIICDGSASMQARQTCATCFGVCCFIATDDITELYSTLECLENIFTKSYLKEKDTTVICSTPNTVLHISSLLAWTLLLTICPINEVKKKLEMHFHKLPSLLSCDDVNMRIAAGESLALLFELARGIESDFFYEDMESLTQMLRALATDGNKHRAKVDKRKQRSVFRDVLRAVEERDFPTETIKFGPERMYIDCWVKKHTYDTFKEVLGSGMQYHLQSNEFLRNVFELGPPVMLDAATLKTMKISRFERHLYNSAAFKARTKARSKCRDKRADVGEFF
# Sequence of UniProt P08236 (P08236 whole entry, looked up): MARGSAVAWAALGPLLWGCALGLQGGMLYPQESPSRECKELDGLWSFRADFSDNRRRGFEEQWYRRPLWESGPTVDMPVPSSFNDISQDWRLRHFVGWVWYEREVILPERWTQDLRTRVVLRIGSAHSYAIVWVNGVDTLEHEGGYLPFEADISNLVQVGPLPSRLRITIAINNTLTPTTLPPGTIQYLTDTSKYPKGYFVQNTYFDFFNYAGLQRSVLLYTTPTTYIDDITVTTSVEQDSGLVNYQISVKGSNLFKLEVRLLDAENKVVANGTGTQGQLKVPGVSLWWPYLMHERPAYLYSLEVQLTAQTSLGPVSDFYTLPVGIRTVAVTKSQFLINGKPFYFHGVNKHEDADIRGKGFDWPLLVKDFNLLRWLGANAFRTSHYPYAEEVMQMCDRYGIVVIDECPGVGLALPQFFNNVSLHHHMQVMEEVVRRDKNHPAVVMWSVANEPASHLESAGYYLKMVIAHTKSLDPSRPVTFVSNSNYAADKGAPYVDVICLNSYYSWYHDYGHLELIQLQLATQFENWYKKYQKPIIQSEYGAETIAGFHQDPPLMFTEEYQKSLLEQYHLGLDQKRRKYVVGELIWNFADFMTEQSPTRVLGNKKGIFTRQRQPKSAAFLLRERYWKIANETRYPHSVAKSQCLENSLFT
# Sequence of UniProt P05362 (P05362 whole entry, looked up): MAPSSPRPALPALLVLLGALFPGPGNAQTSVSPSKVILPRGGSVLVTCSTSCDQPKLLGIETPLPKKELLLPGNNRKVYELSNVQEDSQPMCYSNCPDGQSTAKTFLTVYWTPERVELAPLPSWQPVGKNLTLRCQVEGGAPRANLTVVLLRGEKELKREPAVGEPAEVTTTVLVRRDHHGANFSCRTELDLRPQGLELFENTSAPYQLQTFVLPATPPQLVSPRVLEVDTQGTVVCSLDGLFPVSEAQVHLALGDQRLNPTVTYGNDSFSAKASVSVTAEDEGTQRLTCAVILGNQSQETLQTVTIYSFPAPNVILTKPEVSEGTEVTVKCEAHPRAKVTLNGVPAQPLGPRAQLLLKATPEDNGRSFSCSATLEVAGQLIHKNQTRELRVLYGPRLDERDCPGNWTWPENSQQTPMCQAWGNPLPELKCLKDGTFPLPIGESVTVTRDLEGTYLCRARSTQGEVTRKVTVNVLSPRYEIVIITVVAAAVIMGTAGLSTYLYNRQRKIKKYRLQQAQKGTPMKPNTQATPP
# Sequence of UniProt Q86VQ1 (Q86VQ1 whole entry, looked up): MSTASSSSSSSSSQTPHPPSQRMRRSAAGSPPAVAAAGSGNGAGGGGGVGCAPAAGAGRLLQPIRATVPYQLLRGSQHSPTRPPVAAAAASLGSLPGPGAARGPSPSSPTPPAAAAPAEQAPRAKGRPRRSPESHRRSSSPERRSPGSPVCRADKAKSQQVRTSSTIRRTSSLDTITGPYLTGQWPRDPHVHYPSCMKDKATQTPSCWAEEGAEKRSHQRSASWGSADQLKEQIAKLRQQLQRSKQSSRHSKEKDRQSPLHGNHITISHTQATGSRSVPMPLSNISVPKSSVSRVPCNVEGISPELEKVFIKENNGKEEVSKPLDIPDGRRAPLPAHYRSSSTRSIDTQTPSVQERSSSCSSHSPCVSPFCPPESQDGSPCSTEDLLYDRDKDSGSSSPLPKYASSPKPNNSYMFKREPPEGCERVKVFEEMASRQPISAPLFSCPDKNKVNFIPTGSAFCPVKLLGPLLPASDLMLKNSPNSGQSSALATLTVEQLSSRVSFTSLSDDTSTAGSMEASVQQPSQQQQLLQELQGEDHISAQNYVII
# Sequence of UniProt P62879 (P62879 whole entry, looked up): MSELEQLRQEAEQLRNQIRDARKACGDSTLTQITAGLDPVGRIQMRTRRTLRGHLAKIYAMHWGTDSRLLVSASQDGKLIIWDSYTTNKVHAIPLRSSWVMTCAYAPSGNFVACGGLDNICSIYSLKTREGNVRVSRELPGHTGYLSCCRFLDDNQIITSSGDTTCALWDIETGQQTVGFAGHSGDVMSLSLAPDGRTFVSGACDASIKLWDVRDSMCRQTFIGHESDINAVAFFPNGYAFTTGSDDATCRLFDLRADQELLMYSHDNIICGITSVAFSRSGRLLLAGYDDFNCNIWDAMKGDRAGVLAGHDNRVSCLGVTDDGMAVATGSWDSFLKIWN
# Sequence of UniProt P23434 (P23434 whole entry, looked up): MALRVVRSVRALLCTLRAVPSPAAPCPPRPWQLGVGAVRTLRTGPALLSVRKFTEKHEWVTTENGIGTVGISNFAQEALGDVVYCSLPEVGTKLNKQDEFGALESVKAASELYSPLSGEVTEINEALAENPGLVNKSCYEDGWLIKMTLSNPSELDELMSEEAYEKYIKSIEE
# Sequence of UniProt P02008 (P02008 whole entry, looked up): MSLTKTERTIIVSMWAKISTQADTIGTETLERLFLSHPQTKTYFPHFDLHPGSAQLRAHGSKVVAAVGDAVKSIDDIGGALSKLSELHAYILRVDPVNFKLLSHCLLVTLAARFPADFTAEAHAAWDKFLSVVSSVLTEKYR
Target,log2 fold change [1],log2 fold change [2],log2 fold change [3],log2 fold change [4],log2 fold change [5],log2 fold change [6],log2 fold change [7],log2 fold change [8],log2 fold change [9],log2 fold change [10],log2 fold change [11],log2 fold change [12],log2 fold change [13],log2 fold change [14],log2 fold change [15],log2 fold change [16],log2 fold change [17],log2 fold change [18],log2 fold change [19],log2 fold change [20]
GNB2 (UniProt P62879),-0.033,0.019,0.001,0.015,-0.002,-0.028,-0.004,0.039,0.005,-0.065,-0.051,0.034,-0.006,-0.058,-0.068,0.089,0.085,-0.071,0,0.13
GALK1 isoform 2 (UniProt P51570),0.117,-0.096,-0.035,-0.011,-0.049,-0.032,-0.014,0.055,0.007,-0.006,-0.023,-0.201,0.012,-0.106,-0.125,-0.049,-0.005,0.036,0.147,-0.05
GSK3A (UniProt P49840),-0.007,0.337 (active),0.257,-0.007,-0.009,0.18,0.22,-0.041,0.005,-0.051,-0.028,-0.087,-0.029,-0.107,0.051,0.088,-0.008,0.045,-0.016,0.188
GLCCI1 (UniProt Q86VQ1),-0.017,-0.016,0.002,0.082,-0.057,-0.072,0.087,-0.063,0.026,-0.051,0.009,0.052,0.067,0.11,-0.025,-0.096,0.109,0.083,-0.02,-0.039
GCSH (UniProt P23434),-0.024,0.057,0.009,-0.017,0.021,-0.01,-0.012,-0.004,-0.028,-0.008,-0.086,-0.029,0.014,-0.024,0.154,0.03,0.003,0.001,-0.028,-0.078
ICAM1 (UniProt P05362),0.035,0.07,-0.004,-0.03,-0.073,-0.026,0.049,0.099,-0.004,0.043,-0.018,0.132,-0.038,0.042,0.002,0.08,0.029,0.104,-0.028,0
FMC1 (UniProt Q96HJ9),0.139,0.09,0.026,0.034,0.113,-0.056,-0.023,-0.071,-0.105,0.051,0.068,-0.037,-0.101,-0.091,-0.042,-0.008,0.06,0.023,-0.018,0.024
HECTD1 (UniProt Q9ULT8),-0.184,-0.066,0.111,0.071,0.033,-0.026,0.056,-0.001,-0.154,-0.018,-0.039,0.091,0.023,0.047,0.087,-0.04,-0.016,-0.132,0.096,0.02
GGT7 (UniProt Q9UJ14),0.066,0.051,-0.049,0.053,-0.042,-0.027,-0.038,-0.091,0,-0.011,0.044,0.081,-0.03,-0.039,-0.07,-0.098,0.055,0.05,-0.062,0.143
HBZ (UniProt P02008),0.022,0.03,0.036,0,-0.041,0.011,-0.026,-0.006,-0.004,-0.025,0.012,-0.003,0.035,0.045,-0.077,-0.055,0.003,0.093,0.007,-0.006
IFRD1 (UniProt O00458),0.026,0.242,0.064,0.089,0.042,-0.003,-0.46 (active),-0.042,0.038,0.006,-0.07,-0.017,0.071,-0.042,-0.008,-0.25,0.199,0.253,0.069,0.214
GUSB (UniProt P08236),0.03,-0.004,0.021,-0.054,0.045,-0.055,0.048,-0.039,0.128,0.029,-0.063,-0.016,0.014,0.034,0.022,-0.084,-0.013,-0.027,0.016,0.098
